An excerpt weighted towards active compounds, which were near 2.6% of everything screened.
c-Myc SMM: binds human c-Myc on microarray; P01106; small molecule microarray, His-c-Myc binding, anti-His fluorescence; calls only; 1.5% of 17,000 active; AID 624141;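 active = spot fluorescence over background with P-value below 7% in all four replicate spots, showing protein binding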;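 also: score is binary with 100 for all four spots passing and 0 otherwise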
NFkB binder: binders of human NF-kappa-B p105. calls only. Small molecule microarray, anti-His fluorescence binding. 1.3% of 17,000 active. P19838;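 active = spot fluorescence over background significantly raised, with a chance value under 7% in all four replicate spots of the compound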;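 also: probe protein is his-tagged human p50 processed subunit at 1 µg/ml; raw spot fluorescence signals with no normalization applied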
mut p53 SMM: binds human mutant p53 on microarray; small molecule microarray binding, anti-GST fluorescence; calls only; 0.4% of 17,000 active; AID 624136;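 active = compounds whose four printed spots each glow above background more than chance allows, each with a p-value under 7%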
p53 PUMA act: restores mutant p53 pathway signaling in SW480 cells. SW480 PUMA-promoter luciferase, p53 mutant reactivation. activation, % at 9.98 µM. 1.5% of 28,000 active; in the data active = activation above about 52%
STAT3 SMM: binders of human STAT3. P40763. Small molecule microarray, His-STAT3 binding, anti-His fluorescence. calls only. 0.2% of 17,000 active. AID 624138;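 active = compounds whose four printed spots each show fluorescence over background unusually high for their array block, chance value under 7%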
Target sequence (P40763 whole entry, looked up): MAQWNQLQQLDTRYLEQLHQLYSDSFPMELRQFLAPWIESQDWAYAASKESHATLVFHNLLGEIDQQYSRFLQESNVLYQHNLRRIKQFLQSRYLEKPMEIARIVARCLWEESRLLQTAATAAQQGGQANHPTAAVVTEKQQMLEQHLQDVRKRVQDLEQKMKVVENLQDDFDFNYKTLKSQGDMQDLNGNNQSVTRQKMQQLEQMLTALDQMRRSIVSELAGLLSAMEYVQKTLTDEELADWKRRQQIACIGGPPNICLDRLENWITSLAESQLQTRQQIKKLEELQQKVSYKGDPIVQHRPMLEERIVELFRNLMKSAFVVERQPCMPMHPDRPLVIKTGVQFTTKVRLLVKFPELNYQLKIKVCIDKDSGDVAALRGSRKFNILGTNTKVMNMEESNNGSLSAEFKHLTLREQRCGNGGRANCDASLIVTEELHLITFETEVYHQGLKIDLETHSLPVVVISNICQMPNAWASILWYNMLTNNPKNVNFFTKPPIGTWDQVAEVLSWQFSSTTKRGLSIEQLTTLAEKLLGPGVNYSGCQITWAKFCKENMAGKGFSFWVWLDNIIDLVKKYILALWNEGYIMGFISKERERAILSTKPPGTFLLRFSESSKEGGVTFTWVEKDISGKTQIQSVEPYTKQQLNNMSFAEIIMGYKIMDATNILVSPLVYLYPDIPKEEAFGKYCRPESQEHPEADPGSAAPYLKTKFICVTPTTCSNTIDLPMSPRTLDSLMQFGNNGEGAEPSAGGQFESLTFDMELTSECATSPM
* marks the source's active call; other numbers are inactive results; i = inactive; · = no result given; + = active, no number.

SMILES	c-Myc SMM	NFkB binder	mut p53 SMM	p53 PUMA act	STAT3 SMM
CC1(C)Cc2nc3sc4c(=O)n(CC(=O)NCCc5ccccc5)cnc4c3cc2CO1	·	·	·	12	·
O=C(COc1ccc(I)cc1)Nc1cccc(-c2nnc(-c3ccco3)o2)c1	·	·	·	79*	·
CNC[C@@H]1Oc2ncc(C#Cc3ccccc3)cc2C(=O)N([C@H](C)CO)C[C@@H]1C	+	+	i	2	i
Cc1ccc(-c2nc3ccccc3s2)cc1NC(=O)COc1ccccc1	i	i	i	54*	i
Cc1cc(OCC(=O)Nc2ccccc2[N+](=O)[O-])ccc1Cl	·	·	·	86*	·
C[C@H](CO)N1C[C@H](C)[C@H](CN(C)S(=O)(=O)c2cccs2)Oc2ccc(NC(=O)Cc3cn(C)c4ccccc34)cc2CC1=O	i	i	i	-10	i
COc1cc(SC)ccc1-c1nc2ccncc2[nH]1	i	i	i	59*	i
COc1ccc(NC(=O)CSc2nnc(C)s2)c([N+](=O)[O-])c1	·	·	·	2	·
Clc1ccc2ncnc(NCc3ccc4c(c3)OCO4)c2c1	i	i	i	-53	i
COc1ccc(NC(=O)N(C)C[C@@H]2Oc3c(NS(=O)(=O)c4cn(C)cn4)cccc3C(=O)N([C@@H](C)CO)C[C@H]2C)cc1	·	·	·	19	·
O=C(NCCCN1CCOCC1)c1cnn2c(C(F)F)cc(-c3ccccc3)nc12	·	·	·	-3	·
CC(=O)c1ccc(NC(=O)Cn2cnc3c(sc4nc5c(cc43)COC(C)(C)C5)c2=O)cc1	i	i	i	73*	i
C[C@@H]1CCCCO[C@H](CN(C)CC2CCCCC2)[C@H](C)CN([C@@H](C)CO)C(=O)c2cc(NC(=O)NC3CCCCC3)ccc2O1	i	+	i	·	i
COc1cc(-c2nnc(SCC(=O)c3cccc([N+](=O)[O-])c3)n2-c2ccccc2)cc(OC)c1OC	·	·	·	-2	·
C[C@H](CO)N1C[C@H](C)[C@@H](CN(C)CC2CCCCC2)Oc2ccc(NC(=O)Nc3ccc4c(c3)OCO4)cc2C1=O	+	+	+	-5	i
O=[N+]([O-])c1cccc(NC(=S)NCCn2cc(Br)cn2)c1	·	·	·	1	·
Cc1noc(C)c1NC(=O)Nc1ccc2c(c1)C(=O)N([C@H](C)CO)C[C@H](C)[C@@H](CN(C)C(=O)C1CCCCC1)OCCCC[C@H](C)O2	+	i	i	4	i
CC(Sc1nc2ccccc2[nH]1)C(=O)Nc1ccc(S(N)(=O)=O)cc1 (configuration not stated)	·	·	·	5	·
C[C@@H]1CCCCO[C@H](CN(C)C(=O)Cc2ccccc2)[C@H](C)CN([C@@H](C)CO)C(=O)c2cc(NC(=O)Nc3ccc(F)cc3)ccc2O1	i	i	i	-39	+
O=C(Nc1ccccc1)N[C@H](Cc1ccccc1)Cn1cc(CN2C(=O)COC[C@H]2c2ccccc2)nn1	i	i	+	·	i
COc1ccc2ncc3c(c2c1)-c1cc(Cl)ccc1OC3	·	·	·	69*	·
COc1ccc(C2CC(=O)c3c(O)cc(O)cc3O2)cc1O (configuration not stated)	i	i	i	63*	i
Cc1ccc(C(=O)C2C(=O)C(=O)N(Cc3ccco3)C2c2ccc(F)cc2)o1 (configuration not stated)	·	·	·	6	·
COc1ccc(CN(C)C[C@H]2Oc3c(NC(=O)Nc4ccc5c(c4)OCO5)cccc3C(=O)N([C@H](C)CO)C[C@@H]2C)cc1	i	i	i	61*	i
COc1cc(-c2nc3sc4c(c3c(=O)[nH]2)CCCC4)cc(Br)c1OCC(=O)O	+	+	i	-5	i
SMILES	c-Myc SMM	NFkB binder	mut p53 SMM	p53 PUMA act	STAT3 SMM
C[C@@H]1CN([C@@H](C)CO)C(=O)c2cc(NC(=O)NC3CCCCC3)ccc2O[C@H]1CN(C)C(=O)Nc1ccc(C(F)(F)F)cc1	i	+	i	-13	i
C[C@@H]1CCCCO[C@H](CN(C)C(=O)CCC(F)(F)F)[C@@H](C)CN([C@H](C)CO)C(=O)c2cc(NC(=O)CCC(F)(F)F)ccc2O1	+	+	+	-5	i
O=C(COc1ccc([N+](=O)[O-])cc1)Nc1cccc2cccnc12	i	i	i	64*	i
COc1ccc(Cl)cc1NC(=O)COc1ccccc1OC	i	i	i	99*	i
Cc1ccc(NC(=O)CSc2nnc(-c3ccc(Br)cc3)o2)cc1Cl	·	·	·	46	·
Cn1cccc1CNCCCN1CCOCC1	i	i	i	3	i
COc1ccc(-c2nc3ccccc3s2)cc1NC(=O)COc1cccc(C)c1	·	·	·	66*	·
O=C(CCCN1C(=O)c2cccc3cccc(c23)C1=O)N1CCN(c2ncccn2)CC1	·	·	·	44	·
c1cnc(SCCCCOc2ccc3c(c2)CCC3)nc1	·	·	·	71*	·
Cc1cc(C(F)(F)F)nc(SCC(=O)N2c3ccccc3Sc3ccccc32)n1	·	·	·	-1	·
c1ccc(-c2nn3c(Cn4cnc5ccccc54)nnc3s2)nc1	·	·	·	12	·
C[C@H](NC(=O)C[C@H]1C[C@@H]2c3cc(NC(=O)Cc4ccncc4)ccc3O[C@@H]2[C@@H](CO)O1)c1ccccc1	·	·	·	13	·
C[C@@H]1CCCCO[C@@H](CN(C)Cc2ccccc2)[C@H](C)CN([C@H](C)CO)C(=O)c2cc(NC(=O)Nc3ccc4c(c3)OCO4)ccc2O1	i	+	i	-25	i
C[C@@H]1CN([C@@H](C)CO)C(=O)c2cccc(NC(=O)Nc3cccc4ccccc34)c2O[C@H]1CN(C)C(=O)Nc1ccc(C(F)(F)F)cc1	i	+	i	-6	i
C/C(=C\C=C\[C@@H](C)[C@H]1CC[C@@]2(C)[C@@H]3CCC4C(C)(C)[C@@H](O[C@@H]5O[C@H](CO)[C@@H](O[C@@H]6O[C@@H](C)[C@H](O)[C@@H](O)[C@H]6O)[C@H](O)[C@H]5O[C@@H]5O[C@H](CO[C@@H]6O[C@H](CO)[C@@H](O)[C@H](O)[C@H]6O)[C@@H](O)[C@H](O)[C@H]5O[C@@H]5O[C@@H](C)[C@H](O)[C@@H](O)[C@H]5O)CC[C@@]45C[C@@]35CC[C@]12C)C(=O)N[C@@H]1C(=O)O[C@H](C)[C@@H]1C (some centres not stated)	i	i	i	-8	i

High-throughput results deposited in PubChem BioAssay by Broad Institute.
